Where “and” joins values, the source holds several entries; their conditions need not be identical. Identical values can stand only once. Out of some 190,000 compounds screened, about 6,900 (3.6%) were called active. This is one part of a sample in which actives are shown more often than they occur. A number with no mark means an inactive call. Cut-off read from the data, not from the text of the source: active = inhibition above about 50%; inactive = the rest.

Sequence of Huntingtin (Homo sapiens) (P42858 whole entry, looked up, stated change not applied): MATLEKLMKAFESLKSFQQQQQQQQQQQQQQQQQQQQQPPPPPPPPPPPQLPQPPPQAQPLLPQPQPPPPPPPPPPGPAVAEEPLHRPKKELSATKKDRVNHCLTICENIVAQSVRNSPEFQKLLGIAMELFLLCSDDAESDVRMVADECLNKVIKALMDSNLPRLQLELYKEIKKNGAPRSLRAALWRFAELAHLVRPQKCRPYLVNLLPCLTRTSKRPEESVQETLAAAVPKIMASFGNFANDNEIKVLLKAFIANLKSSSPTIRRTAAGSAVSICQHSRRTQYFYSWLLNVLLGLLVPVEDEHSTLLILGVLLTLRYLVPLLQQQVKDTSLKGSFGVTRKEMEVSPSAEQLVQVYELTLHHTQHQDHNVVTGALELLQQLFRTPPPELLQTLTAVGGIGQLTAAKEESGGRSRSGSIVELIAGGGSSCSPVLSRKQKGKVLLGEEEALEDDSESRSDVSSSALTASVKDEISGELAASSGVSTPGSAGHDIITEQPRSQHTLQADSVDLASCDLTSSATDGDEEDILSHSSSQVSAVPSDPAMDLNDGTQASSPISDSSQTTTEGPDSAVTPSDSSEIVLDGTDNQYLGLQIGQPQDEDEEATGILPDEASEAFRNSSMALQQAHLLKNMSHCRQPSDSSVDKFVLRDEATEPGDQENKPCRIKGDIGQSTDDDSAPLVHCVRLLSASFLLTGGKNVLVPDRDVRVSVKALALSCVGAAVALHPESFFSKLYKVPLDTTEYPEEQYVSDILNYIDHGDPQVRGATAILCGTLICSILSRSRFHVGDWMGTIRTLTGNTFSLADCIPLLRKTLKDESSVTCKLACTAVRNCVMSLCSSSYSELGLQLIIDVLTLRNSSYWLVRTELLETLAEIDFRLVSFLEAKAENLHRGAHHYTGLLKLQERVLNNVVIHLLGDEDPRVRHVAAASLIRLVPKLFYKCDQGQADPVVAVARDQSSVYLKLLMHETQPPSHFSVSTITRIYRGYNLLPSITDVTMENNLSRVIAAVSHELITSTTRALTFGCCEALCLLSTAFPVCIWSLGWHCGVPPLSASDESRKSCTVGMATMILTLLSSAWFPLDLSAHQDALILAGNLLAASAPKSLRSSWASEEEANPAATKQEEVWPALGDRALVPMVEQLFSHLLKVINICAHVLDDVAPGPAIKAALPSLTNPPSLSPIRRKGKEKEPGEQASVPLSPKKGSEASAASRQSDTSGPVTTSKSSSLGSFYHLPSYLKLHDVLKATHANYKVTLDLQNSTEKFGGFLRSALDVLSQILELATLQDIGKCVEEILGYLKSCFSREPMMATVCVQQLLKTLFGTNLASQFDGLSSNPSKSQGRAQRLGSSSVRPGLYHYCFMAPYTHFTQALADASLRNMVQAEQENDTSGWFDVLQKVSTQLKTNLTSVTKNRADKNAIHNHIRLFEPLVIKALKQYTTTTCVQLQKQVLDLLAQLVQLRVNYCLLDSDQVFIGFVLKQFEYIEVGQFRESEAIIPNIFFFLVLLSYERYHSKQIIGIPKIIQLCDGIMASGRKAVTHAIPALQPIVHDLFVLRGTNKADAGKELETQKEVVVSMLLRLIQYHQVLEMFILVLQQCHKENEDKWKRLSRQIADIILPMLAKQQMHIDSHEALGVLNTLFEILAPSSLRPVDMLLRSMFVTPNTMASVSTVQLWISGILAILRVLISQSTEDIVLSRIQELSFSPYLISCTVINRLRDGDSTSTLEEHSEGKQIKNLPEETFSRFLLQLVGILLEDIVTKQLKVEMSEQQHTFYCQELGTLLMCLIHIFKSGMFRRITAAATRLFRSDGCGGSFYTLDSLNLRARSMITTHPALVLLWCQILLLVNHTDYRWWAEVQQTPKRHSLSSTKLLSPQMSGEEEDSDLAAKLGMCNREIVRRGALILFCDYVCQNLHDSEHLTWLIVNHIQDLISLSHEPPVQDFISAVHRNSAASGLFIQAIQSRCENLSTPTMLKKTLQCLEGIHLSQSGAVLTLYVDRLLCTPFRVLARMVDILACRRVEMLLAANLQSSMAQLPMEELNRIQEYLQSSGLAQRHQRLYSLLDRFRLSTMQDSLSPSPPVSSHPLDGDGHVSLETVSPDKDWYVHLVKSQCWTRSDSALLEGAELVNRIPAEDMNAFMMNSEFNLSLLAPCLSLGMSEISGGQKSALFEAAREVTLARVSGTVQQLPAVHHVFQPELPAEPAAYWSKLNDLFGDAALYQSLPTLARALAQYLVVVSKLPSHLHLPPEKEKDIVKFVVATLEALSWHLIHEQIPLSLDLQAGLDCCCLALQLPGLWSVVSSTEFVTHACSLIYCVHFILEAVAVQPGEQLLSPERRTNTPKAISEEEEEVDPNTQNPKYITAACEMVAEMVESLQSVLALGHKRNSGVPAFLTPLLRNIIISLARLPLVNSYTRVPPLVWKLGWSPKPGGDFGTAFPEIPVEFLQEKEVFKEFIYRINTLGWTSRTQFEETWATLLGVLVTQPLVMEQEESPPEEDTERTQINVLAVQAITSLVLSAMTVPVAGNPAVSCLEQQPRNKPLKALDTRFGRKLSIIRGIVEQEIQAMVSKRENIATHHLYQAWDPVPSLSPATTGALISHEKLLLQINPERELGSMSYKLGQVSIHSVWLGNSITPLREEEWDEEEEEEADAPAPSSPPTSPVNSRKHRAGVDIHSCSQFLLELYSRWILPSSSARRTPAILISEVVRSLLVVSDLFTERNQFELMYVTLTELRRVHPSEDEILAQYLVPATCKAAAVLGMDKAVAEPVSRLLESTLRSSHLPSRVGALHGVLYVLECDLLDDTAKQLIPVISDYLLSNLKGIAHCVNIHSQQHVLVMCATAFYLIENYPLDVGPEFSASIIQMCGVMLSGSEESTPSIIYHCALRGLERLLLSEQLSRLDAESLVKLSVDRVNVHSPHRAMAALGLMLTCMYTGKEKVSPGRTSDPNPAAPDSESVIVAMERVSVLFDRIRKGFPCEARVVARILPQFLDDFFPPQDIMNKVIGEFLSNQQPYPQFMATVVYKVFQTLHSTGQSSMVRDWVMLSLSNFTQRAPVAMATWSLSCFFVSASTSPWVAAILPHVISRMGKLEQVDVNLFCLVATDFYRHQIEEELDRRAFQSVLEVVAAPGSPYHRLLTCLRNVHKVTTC

This experiment has as its target Huntingtin (Homo sapiens) (UniProt P42858). The experiment can be described thus: mutant huntingtin-calmodulin interaction inhibitors – biochemical, AlphaScreen, primary screen (AID 1671202).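 Note: 0% = both proteins with DMSO and 100% = one protein alone.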 Particulars: AlphaScreen His-mHTT/GST-CaM binding, luminescence; at 15 µM, stronger effect = higher value. For orientation: Alpha assays give light when donor and acceptor beads are brought close together.
Turning to `O=C(NCc1nnc2n1CCCC2)c1ccc2c(c1)OCO2`, the inhibition (in general, the change of the read-out against control, counted positive when it falls) is -5.87%.
For `COc1ccc(N2CC(c3nnc(NC(=O)Cc4ccc(C)cc4)o3)CC2=O)cc1` (stereo not given) the value was 2.93%; for `O=S(=O)(NCCc1ccc(F)cc1)c1ccc(F)cc1`, -3.6%.
As for `CCSc1nc2ccccc2c(=O)n1C`, the inhibition was -11.7%.
For `COc1cc(OC)c2ccc(=O)oc2c1C(CCN1CCN(c2ccccc2)CC1)c1ccc2c(c1)OCO2` (stereo not given) the value was 73.2% (active).
For `Cc1nn(-c2ccccc2)c(C)c1N1CCN(C(=O)c2cc(-c3ccccc3)n[nH]2)CC1` the value was 98.9% (active).
With `N#C/C(=C\C=C\c1ccccc1)c1nc2ccccc2[nH]1` the figure was 75% (active) and 58% (active); with `O=C1Nc2ccccc2Oc2cc([N+](=O)[O-])cc(Oc3ccccc3Br)c21`, 32%; with `Cc1ccc(C(=O)NCCOc2cccc3cccnc23)cc1`, 9% and -2%.
On to `CC(C)CCNC(=O)C1CC(=O)N(CCc2c[nH]c3ccc(Cl)cc23)C1` (stereo not given), for which the inhibition was 25.8%.
For `CCCCCCN1C[C@@H](O)[C@H](n2cc(COC(=O)c3ccccc3)nn2)C[C@@H]1c1ccc(Cl)cc1` the value was -4.7%.
For `CC1=C(C(=O)Nc2ccc(Cl)cc2)C(c2ccc(Cl)cc2Cl)n2ncnc2N1` (stereo not given) the value was 59% (active); for `Cc1ccc2c(c1)CCN1C(=O)CN(S(=O)(=O)c3cccc(Cl)c3C)CC21` (stereo not given), 61.2% (active).
With `CCOc1ccc(NC(=O)N2CC(C)Oc3ccc(C)cc32)cc1` (stereo not given) the figure was 1.01%.
For the compound `CC1CC(=O)Nc2c1c(NC(=O)c1ccc3c(c1)OCO3)nn2C` (stereo not given), the inhibition was -9.4%.
Take `O=C(CSc1nc(CC(=O)NCc2cccs2)cc(=O)[nH]1)NCc1ccco1`: the inhibition was 100% (active).
As to `COc1ccccc1C1=NN(C(=O)CN2CCCCC2)C(c2ccc(C)cc2)C1` (stereo not given), the inhibition is 8.3%.
Regarding `CCN1C(=Cc2cc[n+](-c3ccccc3)cc2)C=Cc2ccccc21`, the inhibition is 65% (active).
For `O=C(c1ccc2c(c1)OCO2)N1CCC(n2nc(-c3ccsc3)ccc2=O)CC1` the value was 98% (active).
As for `CC(C)(C)NC(NC(=O)c1ccc(Br)cc1)C(Cl)(Cl)Cl` (stereo not given), the inhibition was -11%.
As for `CCOc1ccccc1NC(=O)N1CCC(N2CCN(Cc3ccccc3)C2=O)CC1`, the inhibition is 4.68%.
With `COc1ccc(CNC(=O)CC2CCN(C(=O)c3[nH]c(C)c(C)c3C)CC2)cc1` the figure was 11.4%.
For `COc1ccc(C(=O)Nc2ccc(-n3nncc3-c3ccccc3)cc2)cc1OC` the value was 57% (active); for `O=C(NCCSc1c[nH]c2ccccc12)c1ccc(Cl)c([N+](=O)[O-])c1`, 37%.
With `CC(C)(C)C1=CC(=Nc2ccccc2N)C=C(C(C)(C)C)C1O` (stereo not given) the figure was 97% (active).
As for `CCNC(=O)c1c(O)c2cccc3c2n(c1=O)CC3`, the inhibition was 0%.
For `COc1cc(OC)c(NC(=O)N2CC3CCCN3c3ccccc32)cc1Cl` (stereo not given) the value was 38.8%.
For `Cn1c(SCc2ccc([N+](=O)[O-])cc2)nnc1-c1cccs1` the value was 4%; for `COc1cc([N+](=O)[O-])ccc1N=Cc1c(C)[nH]n(-c2ccccc2C)c1=O`, 57% (active); for `COCCNC(=O)NCCn1ccnc1C`, -11.5%.
For `COc1ccc([N+](=O)[O-])cc1NC(=O)c1ccc(C)c(Br)c1` the value was 8.5%; for `COc1ccc(C2=NN(C(=O)CN3CCN(C)CC3)C(c3ccccc3C)C2)cc1` (stereo not given), 42%; for `Cc1ccc(N2CC(C(=O)Nc3cc(C(F)(F)F)ccc3Cl)CC2=O)cc1C` (stereo not given), -1%.
As for `CC(C)(C)C(O)CCNC(=O)c1cccc(F)c1` (stereo not given), the inhibition is -16.4%.
For `COc1ccc(-c2cn3ccn(-c4ccc(F)c(Cl)c4)c(=O)c3n2)cc1OC` the value was -2.4%; for `CN(Cc1ccccc1F)c1cc2c(c3c1ccn3C)C1CCC2O1` (stereo not given), 75.9% (active); for `c1ccc(CSc2nnc(-c3ccco3)c(-c3ccco3)n2)cc1`, 85% (active).
With `Cc1ccccc1CNC(=O)CCC1CCCN(C(=O)Nc2ccccc2F)C1` (stereo not given) the figure was -0.96%; with `COc1cc(OC)c(N2C=C(C#N)S(=O)(=O)c3ccc(F)cc32)cc1Cl`, -0.3%; with `O=C1CC(c2ccccc2Cl)=Nc2ccccc2N1`, 5%.
On to `COc1ccc(N2C(=O)CSC2c2c(F)cccc2Cl)c(OC)c1` (stereo not given), for which the inhibition is 1%.
With `CCCn1ncc(N2CCC(C(=O)NCCCN3CCOCC3)CC2)cc1=O` the figure was -2.54%; with `Cc1nn2cc(-n3cc([N+](=O)[O-])cn3)cnc2c1[N+](=O)[O-]`, -2.97%.
For `COc1cc(/C=C2/C(=O)N(c3ccc(Cl)c(Cl)c3)N=C2C)ccc1O` the value was 79% (active).
For `COc1ccc(C2CC(c3cccs3)=NN2c2ccccc2)cc1` (stereo not given) the value was -183%; for `CCOc1ccc(/C=C(\C#N)c2nc3ccc(C)cc3[nH]2)cc1OC`, 5.8%.
`Nc1nc(SCC(=O)N2CCCCC2)nc2sc3c(c12)CCCC3`: the inhibition is 35%.
For the compound `CN1CCN(c2cc(C(=O)O)c3cc(F)ccc3n2)CC1`, the inhibition is 3.5%.
With `Cc1cc(C)cc(N2C(=O)C(N3C(=O)c4ccccc4C3=O)C2c2ccc(F)cc2)c1` (stereo not given) the figure was 3%; with `CCc1ccc(OCC(O)CN2CCN(c3ccc(F)cc3)CC2)cc1` (stereo not given), 15.9%.
On to `NCCN1C(=O)c2[nH]nc(-c3ccccc3)c2C1c1ccccc1` (stereo not given), for which the inhibition is 9%.
With `O=C1NC(=O)/C(=C/c2ccc(-c3ccc([N+](=O)[O-])cc3)o2)S1`, the inhibition is 3%.
For `O=C(NCc1ccc2[nH]c3c(c2c1)CCCC3)C1CC1`, the inhibition was 7.3%.
Turning to `COc1ccccc1-c1nc(C2CCN(C(=O)c3ccc(Cl)cc3)CC2)no1`, the inhibition was 38.7%.
With `COc1cc(OC)c(OC)cc1/C=C1N=C(/C=C/c2ccccc2)OC/1=O`, the inhibition is -2%.
For `CCCN1CCN(c2ncnc3c2nc2n3CCCC2)CC1` the value was -1.5%; for `CC(C)(C)C(=O)NCCC(O)C1CC1` (stereo not given), -4%.
For `CCOC(=O)N1CCC(c2nnc(Cc3ccc(OC)cc3)s2)CC1` the value was -8.5%; for `Cc1ccc2[nH]cc(CCN3CC(C(=O)Nc4cccc(Br)c4)CC3=O)c2c1` (stereo not given), 39.7%; for `CNC(=O)c1c(NC(=O)c2ccc(Br)s2)sc(C)c1C`, -10.4%.
With `Cn1nc(COc2ccccc2)c2c1CCN(C(=O)Nc1ccc(F)cc1F)C2` the figure was 22.3%; with `COc1ccc(-n2c3c(cc(C(=O)N4CCOCC4)c2=O)C(=O)CC(C)(C)C3)cc1`, -1%.
`Cc1ccc(N2CCC(C(=O)NCc3ccc(F)cc3)C2=O)cc1Cl` (stereo not given): the inhibition was -0.5%.
`CC(C)n1c(COc2ccccc2)nc2ccccc21`: the inhibition is -16%.
On to `COCCc1noc(COC2CCCN(C(=O)c3ccccn3)C2)n1` (stereo not given), for which the inhibition is -8.61%.
For `COc1ccc(CNC(=O)C(=O)Nc2ccc(OC)cc2)cc1` the value was -2.2%; for `Cc1ccc(-c2nnc(C(=O)c3ccccc3)o2)cc1`, 0.5%; for `CC1CCN(c2ccc([N+](=O)[O-])c(SCCO)c2)CC1`, 24%.
Regarding `CSc1nc(SC)c2c3c(sc2n1)CSC(C)(C)C3`, the inhibition is 2%.
Turning to `O=C1c2ccccc2C(=O)c2c(NC3CCCCC3)cccc21`, the inhibition was 73% (active).
For `COc1ccc(/C=C2/C(=O)N(c3ccccc3)N=C2C)c(OC)c1` the value was 25%; for `O=S1(=O)c2ccc(Br)cc2OC[C@@H](Cc2ccccc2)N1Cc1cn(Cc2ccco2)nn1`, 5.1%.
Take `Cc1ccccc1-c1noc(C2CCCN2C(=O)Nc2ccccc2Cl)n1` (stereo not given): the inhibition is -25.4%.
In the case of `O=C(NCc1ccc2c(c1)OCO2)c1cc2c(s1)CCN(C(=O)c1ccc(F)cc1)C2`, the inhibition was 1.84%.
With `COc1cccc(NC(=O)c2cc3cc4cc(OC)ccc4nc3s2)c1`, the inhibition is 7%.
For `Cc1n[nH]c(C)c1S(=O)(=O)N1CCC(C(=O)Nc2ccc(Br)cc2)CC1` the value was -8%; for `O=C(CCc1ccccc1)N1N=C(c2cccc([N+](=O)[O-])c2)CC1(O)C(F)(F)F` (stereo not given), 26%.
With `CCCCC[C@H](C)N1C[C@@H](COCc2ccccc2)Oc2cc(N3CC[C@@H](N(C)C)C3)ccc2S1(=O)=O` the figure was 100% (active); with `OC(COCC12CC3CC(CC(C3)C1)C2)CN1CCc2ccccc2C1` (stereo not given), 35.2%.
As for `N#Cc1ccc(CSc2ncccn2)cc1`, the inhibition was -1.95%.
For `O=C1c2cccc(N3CCCCC3)c2C(=O)c2cccc(Cl)c21` the value was 98% (active); for `CCCn1c(=O)c2sc(N3CCCC3)nc2n(CC(=O)Nc2cc(F)cc(F)c2)c1=O`, -10.6%.
In the case of `Cc1ccc(CNC(=O)C2(C)CCCN(C(=O)CC(C)C)C2)cc1` (stereo not given), the inhibition was -7.13%.
For `O=C(NCc1ccc(Cl)cc1)c1ccc2ncnc(N3CCOCC3)c2c1` the value was -1.3%; for `O=C(c1ncn[nH]1)N1CCN(Cc2ccccc2)CC1`, 90.3% (active).
As to `O=C(CSc1nc2[nH]ncc2c(=O)n1-c1ccccc1)c1ccc(Cl)c(Cl)c1`, the inhibition is 48%.
Turning to `COCc1cc(C)nc2sc(C(N)=O)c(N)c12`, the inhibition is -5%.
With `COc1ccc(-n2ncc3c(N4CCc5ccccc54)ncnc32)cc1` the figure was 11%.
Consider `COc1cc(Cl)ccc1C(=O)N1CCC(c2nc(CCNC(C)=O)cs2)CC1`, for which the inhibition was 5.03%.
With `CCOc1ccc(S(=O)(=O)N=C2C=C(Nc3ccc(C)cc3)C(=O)c3ccccc32)cc1` the figure was 93% (active).

The values are drawn from PubChem BioAssay AID1671202 (University of Kansas High Throughput Screening Laboratory, 2021).
